In PubChem BioAssay (NCATS) one finds Potency and outcome data, which are given here for 17 compounds.

Records with an inconclusive call do not appear. Entries that show only a call come without a potency. Activity calls are given as the source filed them. The call rests on the fitted dose curve; in most records, active means well fitted curve in the direction sought with a large enough effect; inconclusive means small, poorly fitted or top-dose-only effect, or another doubt; inactive means no such curve, though single readings can be large; an effect the other way counts as inactive or inconclusive.

Experiment [1] in a line: qHTS to identify inhibitors of the type 1 interferon - major histocompatibility complex class I in skeletal muscle: primary screen against the NCATS LOPAC collection (AID 1347405).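 Further: human myoblasts with HiBiT tag on endogenous HLA-B stimulated by IFN-beta; lytic HiBiT luminescence reporting HLA-B protein level.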 Further: potency means the concentration at half of the fitted maximal effect. In short, it runs like this:
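First, engineered myoblasts carrying HLA-B-HiBiT were seeded in medium lacking dexamethasone with 4 ng/ml IFN-beta. After 1 hr, compounds were pinned in (top 46 uM final, 7 points). After 24 hrs at 37 C, luminescence was measured following 10 min lysis.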
Background: Quantitative high-throughput screening tests each substance at several concentrations.

Experiment [2] can be described thus: qHTS for inhibitors of adenylyl cyclases using a fission yeast platform: a pilot screen against the NCATS LOPAC library (AID 1347410). An outline of the steps: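 Read-out: fbp1-GFP fluorescence by laser scanning cytometry (488 nm laser), a gain of signal when AC/cAMP-PKA signalling is inhibited. Strain CHP2027 expressing AC9, GNAS and PDE4D2; compounds at up to 57 µM; 18 h, 30C.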

The nature of experiment [3]: Inflammasome Signaling qHTS Counterscreen: IL-1-beta AlphaLISA counterscreen against the NCATS CANVASS Library (AID 1347381).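 Further: cell-free check with purified IL-1β in medium and no THP-1 cells; series mostly up to about 57 µM.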 In short, it runs like this: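 Purified IL-1-beta (4 pg/well) + compound, 11-pt conc. series; acceptor beads 6 ug/mL + biotin-Ab 0.6 nM final, 1 h RT; SA-donor 24 ug/ml final, 30 min dark RT; read ex 680/em 615.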
The nature of experiment [4]: Cytotoxicity qHTS for assessment of Hepg2 cells membrane integrity screened against the NCATS CANVASS Library (AID 1347387). In short, it runs like this: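 Cells were seeded at 2000 per well and left overnight to attach. Compounds were pin-transferred to give 0.59 nM - 46 uM in an 11-point series and incubated 5 hr at 37C. CytoTox-ONE reagent was added and, after 10 min at room temperature, fluorescence (ex 560, em 590 nm) was read.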

Experiment [5] in a line: qHTS for Activators of p53 Stress Response Pathway screened against the NCATS CANVASS Library (AID 1347388). An outline of the steps:
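p53RE-bla HCT-116 cells (4000/well) were plated 5 h at 37C, exposed to compounds for 16 h at 37C over an 11-point concentration series, then loaded with CCF4 for 2 h at room temperature; 460/530 nm emission ratio read.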

A short description of experiment [6]: qHTS assay for small molecule disruptors of mitochondrial membrane potential screened against the NCATS CANVASS Library (AID 1347389). Further: potency means the concentration at half of the fitted maximal effect; nearly all actives have a fitted effect of over 60% in size. An outline of the steps:
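Mitochondrial depolarization in HepG2 cells is scored as a falling aggregate-to-monomer fluorescence ratio after 1 hr compound exposure and 30 min staining with Mito-MPS dye at 37C, each compound tested as an 11-point titration.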

The nature of experiment [7]: qHTS for activators of dead-cell proteases activity screened against the NCATS CANVASS Library (AID 1347392).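 Further: luminescence from protease leaking out of membrane-damaged cells cleaving impermeant substrate; rising signal means more cytotoxicity.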 In short, it runs like this:
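Cytotoxicity in HepG2 cells was assessed by released protease cleaving AAF-aminoluciferin, with luminescence as signal. Exposure lasted 5 h at 37C across an 11-point series.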

Experiment [8] can be described thus: qHTS for inhibitors of ER calcium dysfunction: SERCaMP assay screened against the NCATS CANVASS Library (AID 1347393). Further: potency means the concentration at half of the fitted maximal effect; nearly all actives have a fitted effect of over 40% in size. In short, it runs like this:
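qHTS in SH-SY5Y reporter cells: 16 h compound pretreatment, 4 h thapsigargin, then secreted Gaussia luciferase measured by luminescence.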

Experiment [9] can be described thus: Vero-766 cells viability qHTS against the NCATS CANVASS Library: Counterscreen for Zika virus inhibition assay (AID 1347394). Further: potency means the concentration at half of the fitted maximal effect; nearly all actives have a fitted effect of over 60% in size. In short, it runs like this:
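CellTiter-Glo luminescence, lower signal indicating cytotoxicity. Vero 766 cells without Zika virus, 1000 cells/well, plated overnight, then treated 72 h at 37C across an 11-point series.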

A short description of experiment [10]: Viability qHTS for inhibitors of the SERCaMP assay screened against the NCATS CANVASS Library (AID 1347400). Further: potency means the concentration at half of the fitted maximal effect; nearly all actives have a fitted effect of over 70% in size. An outline of the steps:
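Seed SH-SY5Y-GLuc SERCaMP MJH297 cells at 1000 per well, incubate 4 h, add compounds across an 11-point range, incubate 48 h at 37C, then add CellTiter-Glo and read luminescence.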

Experiment [11] is described as follows: Redox Reaction Profiling qHTS: Assay Interference Panel against the NCATS CANVASS Library (AID 1347401). In short, it runs like this: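 Quantitative HTS over an 11-point series was run in HEPES pH 7.3 with 50 mM NaCl, 200 uM DTT and 5 uM resazurin. Initial and 15-min resorufin fluorescence readings were taken.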
Experiment [12] is described as follows: qHTS to identify inhibitors of the type 1 interferon - major histocompatibility complex class I in skeletal muscle: primary screen against the NCATS Pharmaceutical Collection (AID 1347407).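 Further: luminescence of HiBiT knocked into endogenous HLA-B as interferon-induced MHC class I level.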 In short, it runs like this: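 HLA-B HiBiT myoblasts, dexamethasone-free growth medium + 4 ng/ml IFN-b; compounds pinned 1 h after seeding, […] from 46 uM; 24 h, 37 C, 5% CO2; lytic HiBiT detection, 10 min RT, luminescence.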

Experiment [13] deals with Protein phosphatase 1D (Homo sapiens) (UniProt O15297). Description: RapidFire Mass Spectrometry qHTS Assay for Modulators of WT P53-Induced Phosphatase 1 (WIP1) (AID 1347424).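 Further: amount of dephosphorylated VEPPL-S-QETFS peptide product formed by WIP1; series mostly up to about 63 µM.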 An outline of the steps: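 Mass-spectrometric measurement of dephosphorylated peptide after a 5 min room-temperature reaction of 10 nM WIP1 with 2 uM phosphopeptide, following 1 h compound preincubation in 30 mM MgCl2 buffer.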
Chain of Protein phosphatase 1D (Homo sapiens) (O15297 whole entry, looked up): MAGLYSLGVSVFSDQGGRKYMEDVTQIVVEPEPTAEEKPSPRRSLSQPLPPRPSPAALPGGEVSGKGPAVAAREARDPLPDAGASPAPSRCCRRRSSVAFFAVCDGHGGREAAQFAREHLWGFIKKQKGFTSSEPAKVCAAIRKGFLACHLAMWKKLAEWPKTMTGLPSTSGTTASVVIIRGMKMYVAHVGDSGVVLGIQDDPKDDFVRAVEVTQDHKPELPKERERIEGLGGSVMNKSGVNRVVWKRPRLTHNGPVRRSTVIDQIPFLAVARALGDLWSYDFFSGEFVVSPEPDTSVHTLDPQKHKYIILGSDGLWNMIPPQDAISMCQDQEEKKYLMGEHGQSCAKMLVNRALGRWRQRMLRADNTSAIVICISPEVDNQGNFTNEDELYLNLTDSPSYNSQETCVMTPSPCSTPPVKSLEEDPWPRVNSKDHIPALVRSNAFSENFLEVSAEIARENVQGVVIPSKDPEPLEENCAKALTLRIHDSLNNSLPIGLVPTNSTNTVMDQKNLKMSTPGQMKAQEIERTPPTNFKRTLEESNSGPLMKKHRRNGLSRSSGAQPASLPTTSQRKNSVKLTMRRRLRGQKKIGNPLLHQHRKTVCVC

The target is the same in experiment [14]. Description: Rhodamine-PBP qHTS Assay for Modulators of WT P53-Induced Phosphatase 1 (WIP1) (AID 1347425). In short, it runs like this: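 Read-out: Rhodamine-PBP fluorescence (ex 525/em 598 nm) for released Pi, read each minute for 11 min after adding 10 uM VEPPL-pS-QETFS; signal taken as f1 minus pre-substrate f0. Enzyme 5 nM WIP1 with 1 hr room-temperature compound preincubation.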

A short description of experiment [15]: Validation qHTS assay for inhibitors of Activation Induced Cytidine Deaminase (AID): UDG Counterscreen signal (AID 1347427). In short, it runs like this: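 Fluorescence at 560 nm excitation, 665 nm emission reports UDG signal after 250 mM NaOH (2x) addition and 30 min. Enzymes (AID 1 uM, UDG 2 U/mL, at 4/3x) preincubated 10 min with compound, then 4 h with 4x 250 nM DJC20/DJC23 substrate at room temperature.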

The target of experiment [16] is Single-stranded DNA cytosine deaminase (Homo sapiens) (UniProt Q9GZX7). Nature of the experiment: Validation qHTS assay for inhibitors of Activation Induced Cytidine Deaminase (AID): AID signal (AID 1347429). In short, it runs like this: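 Steps: dispense AID with UDG; pin-transfer compound up to 114 uM final; add DJC20/DJC23 substrate and hold 4 hr at room temperature; add NaOH, hold 30 min; read FRET signal (540/590 nm).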
Chain of Single-stranded DNA cytosine deaminase (Homo sapiens) (Q9GZX7 whole entry, looked up): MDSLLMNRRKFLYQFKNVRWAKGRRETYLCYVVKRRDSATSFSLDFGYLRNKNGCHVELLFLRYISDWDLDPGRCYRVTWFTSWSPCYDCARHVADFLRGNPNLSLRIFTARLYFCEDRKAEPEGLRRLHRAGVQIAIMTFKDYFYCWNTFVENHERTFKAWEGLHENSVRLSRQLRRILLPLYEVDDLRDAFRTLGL

Experiment [17] in a line: Primary qHTS for inhibitors of La Crosse Virus (LACV) - induced cell death in SH-SY5Y cells (AID 1508616).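 Further: top concentration of the series differs between compounds; higher means more rescue of cells from virus-induced death.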 In short, it runs like this: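 SH-SY5Y, 6000 cells/well; cpd via pin tool in DMSO; LACV 0.01 MOI; 6 d 37C 5% CO2; ATPLite, 5 min RT; luminescence normalized to ±virus DMSO controls.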
Experiment [18] can be described thus: qHTS to identify inhibitors of the type 1 interferon - major histocompatibility complex class I in skeletal muscle: primary screen against the NCATS Mechanism Interrogation Plate v5.0 (MIPE) Libary (AID 1347411). Further: nearly all actives have a fitted effect of over 65% in size. An outline of the steps:
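Seed engineered human myoblasts (HLA-B HiBit) in medium without dexamethasone containing 4 ng/ml IFN-beta; after 1 hr add compound titrations (top 46 uM final). Incubate 24 hrs at 37 C, lyse 10 min with HiBiT reagent, read luminescence.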

With `COc1ccccc1CN[C@@H]1CCCN[C@@H]1c1ccccc1`, the Potency entry in experiment [1] is “inactive”.
As for `CC[C@H]1OC(=O)[C@H](C)C(O[C@H]2C[C@@](C)(OC)[C@@H](O)[C@H](C)O2)[C@H](C)[C@@H](OC2O[C@H](C)C[C@H](N(C)C)[C@H]2O)[C@](C)(O)C[C@@H](C)CN(C)[C@H](C)[C@@H](O)[C@]1(C)O` (some centres undefined), the Potency result in experiment [1] was “inactive”. The compound was classed as inactive in experiment [2].
With `Nc1nc2c(ncn2[C@@H]2O[C@H](CO)[C@@H](O)[C@@H]2O)c(=O)[nH]1`, the Potency entry in experiment [1] was “inactive”. Further, the result in [2] was inactive.
For the compound `Nc1ccn([C@@H]2O[C@H](CO)[C@@H](O)[C@@H]2O)c(=O)n1`, in experiment [1], the Potency entry is “inactive”.
As to `O=c1cc(-c2ccccc2)oc2c(O)c(O)ccc12`, the compound was classed as inactive in experiment [3], in experiment [4], in [5], in experiment [7], in experiment [11] and in experiment [2]. Moreover, the Potency in experiment [6] is 18.6 µM (active); in experiment [8], 38.4 µM (active); in experiment [9] it was 23.4 µM (active); in [10], 34 µM (active). The Potency entry in experiment [1] was “inactive”.
In the case of `CCCC(CCC)C(=O)OC1CC2CCC(C1)[N+]2(C)C` (centres undefined), the Potency entry in experiment [1] is “inactive”. Also, the result in experiment [2] was inactive.
With `CC(N)C(=O)OC(C)(C)Cc1ccc(Cl)cc1` (centres undefined), the Potency result in experiment [1], in experiment [12], in [13], in [15], in experiment [16] and in experiment [17] was “inactive” in each case. For the same compound, the compound was classed as inactive in [2] and in experiment [14].
Consider `O=C(Nc1ccc2c(c1)CCN(Cc1ncn[nH]1)C2)c1ccccc1-c1ccc(C(F)(F)F)cc1`, for which the Potency entry in experiment [1] and in experiment [18] was “inactive” throughout. Also, the call in experiment [2] was inactive.
As to `COc1ccc(/C=C2\COc3ccc(C)cc3C2=O)cc1O`, the Potency in [1] is 14.1 µM (active).
`CC(=O)/C=C1\C(=O)N(C)c2ccccc21`: the Potency in [1] is 22.4 µM (active). In addition, the outcome in experiment [2] was inactive.
On to `Fc1ccc2[nH]c(CN3CCN(c4ccccn4)CC3)cc2c1`, for which the Potency entry in experiment [1] was “inactive”. Besides, the outcome in [2] was inactive.
With `CCC(CO)Nc1nc(NCc2ccccc2)c2ncn(C(C)C)c2n1` (centres undefined), the Potency in experiment [1] was 15.8 µM (active). Further, the outcome in experiment [2] was inactive.
Take `CCC1C(=O)OCC1Cc1cncn1C` (centres undefined): the Potency entry in experiment [1], in experiment [12], in experiment [13], in experiment [15], in experiment [16] and in [17] was “inactive” throughout. Besides, the result in experiment [2] and in experiment [14] was inactive.
On to `Cn1ncc(S(=O)(=O)Cc2ccccc2)c(Br)c1=O`, for which the Potency entry in experiment [1] and in [15] was “inactive” each time. The call in [2] was inactive.
On to `CCNC(=O)[C@H]1O[C@@H](n2cnc3c(N)nc(NCCc4ccc(CCC(=O)O)cc4)nc32)[C@H](O)C1O` (some centres undefined), for which the Potency entry in [1] is “inactive”. Besides, in experiment [2], the result was inactive.
`CO[C@H]1O[C@@H]2O[C@]3(C)CC[C@@H]4[C@@H](C)CC[C@H]([C@H]1C)[C@]24OO3`: the Potency entry in experiment [1] is “inactive”. For the same compound, the compound was classed as inactive in experiment [2].
For the compound `O=C1NCc2c1c1c3ccccc3[nH]c1c1[nH]c3ccccc3c21`, in experiment [1], the Potency was 7.94 µM (active). In addition, the call in experiment [2] was inactive.
